Screening results: PubChem, National Center for Advancing Translational Sciences (NCATS)
An excerpt weighted towards active compounds, which were near 10% of everything screened.
ALDH1A1 inh – blocks purified human ALDH1A1 activity; Potency, µM (highest dose often 75.3 µM), for the others: top-dose activity, negative = inhibition, actives largely listed as inhibitors; actives 7.3% (n = 220,000); Purified ALDH1A1, NADH fluorescence, propionaldehyde substrate;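 also: potency is read from the fitted curve at half-maximal effect; plate controls were no enzyme wells and a reference inhibitor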
Target sequence (P00352 whole entry, looked up): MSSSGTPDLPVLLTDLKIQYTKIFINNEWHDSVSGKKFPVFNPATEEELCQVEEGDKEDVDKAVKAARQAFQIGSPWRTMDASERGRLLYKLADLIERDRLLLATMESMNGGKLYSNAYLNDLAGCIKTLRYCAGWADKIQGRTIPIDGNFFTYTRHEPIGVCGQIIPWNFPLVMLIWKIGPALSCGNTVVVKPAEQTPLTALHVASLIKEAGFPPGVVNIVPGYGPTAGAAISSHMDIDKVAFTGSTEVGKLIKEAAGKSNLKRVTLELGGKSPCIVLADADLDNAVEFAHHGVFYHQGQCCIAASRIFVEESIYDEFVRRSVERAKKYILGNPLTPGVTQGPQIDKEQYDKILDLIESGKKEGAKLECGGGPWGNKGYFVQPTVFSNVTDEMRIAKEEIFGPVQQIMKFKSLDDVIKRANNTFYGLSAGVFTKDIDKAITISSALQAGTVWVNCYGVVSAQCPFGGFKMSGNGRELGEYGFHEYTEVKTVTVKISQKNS
LMNA splice mod – modulators of lamin A splicing | Potency, µM (highest dose often 46.1 µM), inactives show at the top dose ratio change, negative = inhibition, hits mostly inhibitors | actives 0.01% (n = 200,000) | HeLa LMNA splicing GFP/RFP minigene ratio, 48 h | AID 1487; active = well fitted inhibition curve with a large enough effect in the signal ratio, with a control signal flat, not every such curve was filed as active; inconclusive = small, poorly fitted or top-dose-only effect, or effect the other way, or a change in a side signal; the % refers to the signal ratio; also: potency is read from the fitted curve at half-maximal effect
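S3 HeLa cells stably expressing lamin A-EGFP splicing minigene plus DsRed2, 600 cells/well, 48 h compound exposure at 37C. Laser-scanning cytometry; analysed as GFP (500-530 nm)/RFP (575-640 nm) total intensity ratio; 0.5% DMSO vehicle.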
PNC assembly inh – inhibitors of perinucleolar compartment assembly. PC3M PTB-GFP, PNC prevalence imaging, 16 h; active compounds read low. activity change (PNC), negative = inhibition, % at 10 µM. actives 3.1% (n = 140,000);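 active = readout at or below -70, meaning at least 70% loss of cells showing the perinucleolar compartment, a nuclear body marking cancer cells; inconclusive = readout between -30 and a set limit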;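 also: plate controls were DMSO wells for no effect and camptothecin positive control wells for full effect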
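Read-out is percentage of cells bearing a perinucleolar compartment, from automated 20x imaging of fixed, Hoechst-stained PC3M PTB-GFP cells. Cells were seeded 4 h, then exposed 16 h to compound (23 nl of library stock) in duplicate plates.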
HPGD block – inhibitors of human 15-hydroxyprostaglandin dehydrogenase (HPGD); Potency, µM, without a hit: at the highest dose activity change, negative = inhibition, most hits filed as inhibitors; purified HPGD, NADH fluorescence kinetic, PGE2 substrate; P15428; actives 4.3% (n = 150,000); also: potency is read from the fitted curve at half-maximal effect
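20 nM HPGD preincubated 15 min at room temperature with compound in 50 mM Tris-HCl pH 8, 0.01% Tween 20. Started with 1 mM NAD+ and 30 uM prostaglandin E2; NADH fluorescence (360/450 nm) read 5 times over 30-s intervals, last minus first.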
ALOX12 inhib – blocks human 12-lipoxygenase activity. AID 1452. Potency, µM (highest dose often 57.1 µM), without a hit: at the top dose activity change, negative = inhibition, hits mostly inhibitors. P18054. purified 12-hLO, xylenol orange hydroperoxide absorbance. actives 0.12% (n = 150,000); active = well fitted inhibition curve with a large enough effect; inconclusive = small, poorly fitted or top-dose-only effect; also: potency is read from the fitted curve at half-maximal effect; nearly all actives have a fitted effect of over 55% in size
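Purified human 12hLO (150 nM final) was preincubated with compounds for 15 min at room temperature in 25 mM Hepes pH 7.0, 0.01% Triton X-100, then reacted with 40 uM arachidonic acid for 30 min. Hydroperoxide was detected with ferrous iron/xylenol orange.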
* hit, by the source's call; ? = inconclusive; / = not tested or not shown; [ ] = remark or other dose. Unless noted, calls follow the shape of the dose curve; as a rule, active = well fitted inhibition curve with a large enough effect (not every such curve was filed as active); inconclusive = small, poorly fitted or top-dose-only effect, or another doubt; inactive = no such curve, though single readings can be large or run the other way. Unless noted, % is scaled to controls: 0 for no effect and ±100 for the full control effect.

SMILES	ALDH1A1 inh	LMNA splice mod	PNC assembly inh	HPGD block	ALOX12 inhib
CCN1CCN(C(=O)N[C@H](C(=O)N[C@@H]2C(=O)N3C(C(=O)O)=C(CSc4nnnn4C)CS[C@@H]23)c2ccc(O)cc2)C(=O)C1=O	9.7%[20.9 µM]	2.2%	/	-8.7%	-2.8%[25.6 µM]
COc1ccc(Nc2c3c(c(C#N)c4nc5ccccc5n24)CCC3)cc1	?	0.4%	7.7	1.26µM*	-2.0%
CS(=O)(=O)NCCSCc1ccco1	?	1.6%	-81.9*	1.5%	1.6%
CC1=CC2=C(OC1N(C)C)c1cccc3cccc(c13)C2=O (configuration not stated)	2.24µM*	-9.9%	17.4	-11.8%	?
c1ccc2sc(SCSc3nc4ccccc4s3)nc2c1	-14.8%[13.5 µM]	/	/	-29.4%	-2.1%[11.4 µM]
CC1CC2C3CCC4=CC(=O)C=C[C@@]4(C)[C@]3(F)C(O)C[C@]2(C)[C@]1(O)C(=O)CO (some centres not stated)	0.4%	/	/	-13.1%	0.4%
CCOC(=O)CNC(=O)CSc1nc(-c2ccccc2)ns1	25.1µM*	/	/	/	/
Cc1ccc(S(=O)(=O)N2CCCC2)cc1S(=O)(=O)N1CCCC1	17.8µM*	-14.5%	?	-11.0%	0.3%
Cc1nc(SC2CC(=O)N(c3ccccc3)C2=O)nc2c1CCCC2 (configuration not stated)	-12.2%	9.7%	?	-10.4%	-1.2%
S=C(Nc1ccccc1)N1CCn2c1nc1ccccc12	-9.0%	?	-2.2	15.8µM*	-1.4%
COCCCCC(=NOCCN)c1ccc(C(F)(F)F)cc1	5.2%	?	/	3.1%	-0.3%
CC(=O)N1N=C(c2ccco2)CC1c1cccs1 (configuration not stated)	3.55µM*	2.0%	-2.8	-14.9%	-3.4%
O=C(COC(=O)c1cc(S(=O)(=O)N2CCCCC2)ccc1N1CCOCC1)NC1CCS(=O)(=O)C1 (configuration not stated)	10.7%	-13.2%[46 µM]	/	/	/
CC1CCCCC1NCC#CCOc1ccc(Cl)cc1 (configuration not stated)	-25.4%	-14.2%[46 µM]	/	/	/
N=c1sc2ccccc2n1-c1ccccc1	-1.9%	9.7%	?	-0.3%	-5.8%
O=S(=O)(c1cccc(-c2nnco2)c1)N1CCCC1	-11.6%	-2.8%	-107.2*	2.6%	-2.3%
COc1ccc(S(=O)(=O)N(Cc2ccccc2)Cc2nc3ccccc3c(=O)[nH]2)cc1	6.31µM*	?	26.9	-4.5%	1.1%
CCOc1cc(/C=C2\NC(=S)N(c3c(C)n(C)n(-c4ccccc4)c3=O)C2=O)ccc1O	-2.3%	2.6%	?	-6.2%	-6.3%
COC(=O)c1ccccc1NC(=O)/C=C/c1ccco1	25.1µM*	?	-9.2	-24.3%	-3.8%
COc1ccc(-c2noc(-c3ccccc3F)n2)cc1	-6.6%	-2.3%	5.0	-22.5%	-2.1%
CCOC(=O)c1ccc(Nc2c(-c3ccc(N(C)C)cc3)nc3nc[nH]n23)cc1	/	-25.2%[46 µM]	/	/	/
CC1=[N+]([O-])C(C)(C)C(c2ccc(Br)cc2)=[N+]1[O-]	-3.5%	?	?	-6.1%	-5.2%
Cn1nc(-c2ccc(N3CCCCC3)c(NC(=O)c3ccco3)c2)c2ccccc2c1=O	31.6µM*	-0.9%	?	-28.5%	0.7%
Cc1cc2cc(OCC(=O)O)ccc2n1C	4.8%	-6.4%	-112.6*	-5.4%	-5.9%
Cc1nn(-c2ccccc2)c(C)c1NC(=O)COc1ccc(F)cc1Cl	?	?	-102.4*	-16.4%	-0.1%
SMILES	ALDH1A1 inh	LMNA splice mod	PNC assembly inh	HPGD block	ALOX12 inhib
Cc1sc2ncnc(SCc3ccc(C(=O)O)cc3)c2c1C	39.8µM*	/	/	/	/
COc1cc(OC)cc(C(=O)Nc2cc3c(cc2N2CCCC2)n(C)c(=O)c(=O)n3C)c1	/	-1.0%[46 µM]	/	/	/
Cc1ccc(NC(=O)c2cc(N3C(=O)C4CC=CCC4C3=O)ccc2N2CCOCC2)cc1Cl (configuration not stated)	28.2µM*	6.7%	?	-28.1%	-3.0%
O=CC(=O)c1ccccc1	2.82µM*	/	/	-7.6%	1.8%
CC(=O)c1ccc(NC(=O)C2CCCN(S(=O)(=O)c3cn(C)cn3)C2)cc1 (configuration not stated)	/	-11.2%[46 µM]	/	/	/
COc1ccc(CCNc2c([N+](=O)[O-])c(=O)oc3ccccc23)cc1OC	-0.2%	10.0%	50.0	15.8µM*	-3.5%
